Screening results from PubChem.
HTT promoter inh = inhibits huntingtin promoter activity; 48,000 tested, 0.93% active; HEK293 HTT promoter firefly luciferase reporter, 24 h; Potency, µM (top dose mostly 57.5 µM), inactives show top-dose activity change, negative = inhibition, hits mostly inhibitors; further: nearly all actives have a fitted effect of over 50% in size
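HEK293 luciferase promoter-reporter cells (2,500/well) plated 24 h, then compounds added at up to 57.5 uM final for 24 h at 37 °C. Firefly luminescence by Dual-Glo, normalized to vehicle (0%) and zero RLU (-100%).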
HTT-AS act = HTT-AS promoter activation. 48,000 tested, 0.24% active. AID 1508624. Potency, µM (titrated, usually from 57.5 µM), without a hit: top-dose activity change, positive = activation, most hits filed as activators. HEK293 HTT-AS promoter firefly luciferase reporter, 24 h; response scale: percent change from vehicle, -100% = no light; further: nearly all actives have a fitted effect of over 55% in size
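Firefly luciferase readout (Dual-Glo, 10 min RT) after 24 h, 37 °C compound exposure (final up to 57.5 uM) of HEK293 reporter cells cultured 24 h beforehand; PTC124 at 50 uM final as control inhibitor; activity scaled vehicle 0%, zero RLU -100%.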
GALC G270D up = raises human GALC G270D mutant activity in cells | P54803 | 145M-Twi-hGALC-G270D cells (Twitcher mouse brain line with human GALC G270D), HMU-beta-Gal fluorescence, 48 h | Potency, µM (highest dose often 57.5 µM), actives largely listed as activators | 45,000 tested, 0.1% active | AID 1159614; further: 0% is about no effect; nearly all actives have a fitted effect of over 65% in size
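Mutant human GALC (G270D), stably expressed in a Twitcher mouse brain cell line lacking endogenous GALC, is measured in live-treated cells via 6-hexadecanoylamino-4-methylumbelliferyl-β-galactoside hydrolysis (0.1 mM final, pH 5.2) with fluorescent detection.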
An asterisk follows results filed as active; i = inactive; ? = inconclusive; · = no result shown; [ ] = another dose, or the depositor's remark. Only some compounds are listed: those with a hit (about 1.3% of all), similar ones and a draw of the others. The call rests on the fitted dose curve; in most records, active means well fitted curve in the direction sought with a large enough effect; inconclusive means small, poorly fitted or top-dose-only effect, or another doubt; inactive means no such curve, though single readings can be large; an effect the other way counts as inactive or inconclusive. Potency means the concentration at half of the fitted maximal effect.

SMILES	HTT promoter inh	HTT-AS act	GALC G270D up
Cc1nc(N)sc1-c1ccnc(Nc2ccc(N3CCOCC3)cc2)n1	-26%	?	·
O=C(NCc1ccccc1)c1cc2sccc2n1Cc1ccc(Cl)cc1	-7%	-13%	i
Cc1ccc(NC(=O)CN2CCSc3ccc(S(=O)(=O)N4CCCC4)cc32)cc1	?	-36%	i
Cc1nc2cc(-c3cccc(F)c3)nn2c(C)c1CCC(=O)Nc1ccccc1C(N)=O	2.2µM*	-71%	i
COc1ccc(Cn2c(CO)cnc2SCc2ccc(C)cc2)cc1	63%	?	i
O=C1CSC(=O)N1C(CCc1ccncc1)COc1ccc(-c2cccc([N+](=O)[O-])c2)cc1 (stereo not given)	?	-65%	·
CC(=O)c1ccc(NC(=O)CC2Nc3cc(C)c(C)cc3NC2=O)cc1 (stereo not given)	?	-53%	i
CCOC(=O)CC(NC(=O)CCc1c(C)nc2c(-c3ccccc3)c(C)nn2c1C)c1ccc(C)cc1 (stereo not given)	?	-45%	i
O=c1cc(CN2CCOCC2)occ1OCCCCCSc1ccnc2cc(C(F)(F)F)ccc12	?	-39%	·
COc1ccc(NS(=O)(=O)c2ccc(-n3cccn3)cc2)cc1OC	7.9µM*	-90%	i
CC1CCN(C(=O)c2cc(-c3ccc(Cl)cc3)on2)CC1	74%	2µM*	i
CC(C)c1cc(C(C)C)c(CC(=O)NS(=O)(=O)Oc2c(C(C)C)cccc2C(C)C)c(C(C)C)c1	?	-10%	·
Cc1cccc(N(C)C(=S)Oc2ccc3c(c2)C2CCC3C2)c1 (stereo not given)	11%	-7%	i
COc1cccc(CNC(=O)C2CCCN(S(=O)(=O)N(C)c3ccc(F)cc3)C2)c1OC (stereo not given)	25µM*	-90%	i
CC(C)c1ccc(OC(=O)c2cc(-c3ccc(Cl)cc3)on2)cc1	-15%	-17%	i
Cc1n[nH]c(C)c1S(=O)(=O)N1CCCC(C(=O)Nc2ccc(Cl)cc2)C1 (stereo not given)	28µM*	-47%	i
CN(C)C(=O)c1ccc(S(=O)(=O)c2ccc(NC(=O)[C@@](C)(O)C(F)(F)F)c(Cl)c2)cc1	-29%	-51%	·
C[C@H]1[C@@H](OC(=O)CCC(=O)O)O[C@@H]2O[C@@]3(C)CC[C@@H]4[C@H](C)CC[C@@H]1[C@@]24OO3	?	-31%	·
Cc1ccc(Cn2c(SCc3ccc(C(=O)N4CCCCCC4)cc3)nc3ccncc32)cc1	32µM*	-46%	i
Cc1nc2cc(-c3ccccc3)nn2c(C)c1CCC(=O)Nc1ccc(F)cc1F	?	-79%	i
COc1cc(F)c(C(C)C)cc1-c1ccc(C(F)(F)F)cc1CN1C(=O)O[C@H](c2cc(C(F)(F)F)cc(C(F)(F)F)c2)[C@@H]1C	-9%	-20%	·
Cc1ccc(NC(=O)c2ccc(F)c(S(=O)(=O)NCCc3ccccc3)c2)cc1F	28µM*	-39%	i
CCOC(=O)N1CCC(n2c(=O)[nH]c3cc(Cl)ccc32)CC1	?	-77%	i
COCCOc1ccc2c(c1)ncn2-c1ccc2cccc(N3CCC(N)CC3)c2n1	?	-3%	·
C=C[C@@H]1CN2CCC1C[C@H]2[C@H](O)c1ccnc2ccc(OC)cc12 (stereo not given in full)	0%	-11%	·
SMILES	HTT promoter inh	HTT-AS act	GALC G270D up
CCOC(=O)c1cc(C)n(CC2CCC(C(=O)Nc3ccc(Cl)cc3)CC2)c1C (stereo not given)	4µM*	-93%	i
O=C(c1ccc(F)cc1F)N1CCC(c2noc(-c3ccc(S(=O)(=O)N4CCCC4)cc3)n2)CC1	-7%	-2%	i
CCC1CN(C(=O)N2CCC(C(=O)N3CCN(c4cc(C)ccc4C)CC3)CC2)c2ccccc2O1 (stereo not given)	?	-53%	i
c1ccc(CNc2nc3ccccc3c3nc(-c4ccccc4)nn23)cc1	1%	-3%	i
CCCOCc1cc(CN2CCN(c3ccccc3OC)CC2)c(O)c2ncccc12	?	-34%	i
CCC1CN(C(=O)N2CCC(C(=O)N3CCN(c4cccc(C)c4C)CC3)CC2)c2ccccc2O1 (stereo not given)	20µM*	-46%	i
COc1ccccc1NC(=O)c1sc2nc3c(cc2c1N)CCCCCC3	-24%	-23%	11µM*
